# This is a sample that favours compounds with a hit; in the whole collection about 0.5% have one here.
# E coli growth-1 – E. coli growth inhibition, primary screen, OD600. Escherichia coli growth, 23 h; active compounds read low. OD600 absorbance (concentration not given with the values). 330,000 tested, 0.21% active. AID 1053175, 2014;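 active = OD600 absorbance below the run mean of sample wells minus 3.6 SD, in any replicate, cut at about 0.56 in these data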
# AddAB inh – growth inhibition of E. coli expressing H. pylori AddAB, primary screen, AddAB inhibitor project, absorbance. inhibition, % at 11.9 µM. 330,000 tested, 0.29% active; in the data active = inhibition above about 12%
# Tat export inh – E. coli Tat export inhibitors, primary screen, MC4100, TorA-mCherry reporter, fluorescence, single point | 340,000 tested, 0.036% active | inhibition, % at 10 µM | AID 488895, 2010;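 active = mean replicate inhibition at least 50% and at least half of replicates individually reaching 50%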;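 note: exported cargo escapes ClpAP degradation while cytoplasmic cargo is degraded and loses fluorescence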
# E coli growth-2 – E. coli V3065 growth inhibition, primary screen, counter-screen for AddAB inhibitor project, absorbance, OD600 | 18 h | inhibition, % at 11.9 µM | 330,000 tested, 0.27% active;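 active = inhibition above the campaign's mean inhibition across all tested compounds plus 3 SD, cut at about 9.9% in these data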;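 note: uninfected addAB+ strain grown without phage in ampicillin broth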
# phage Ecoli inh – growth loss of phage-infected E. coli, primary screen, RecBCD inhibitor project, absorbance, with phage, HTS. 360,000 tested, 0.26% active. inhibition, % at 11.9 µM; in the data active = inhibition above about 11%
# A number is an active result; . = inactive; / = not tested or not shown.
SMILES,E coli growth-1,AddAB inh,Tat export inh,E coli growth-2,phage Ecoli inh
CC1C(=NO)C(CN(C)C)C2CC1C2(C)C (stereo unspecified),.,/,/,/,/
C/C=C1\NC(=O)[C@H](CC(N)=O)N(C)C(=O)C([C@@H](C)O)NC(=O)C(CCCc2ccc(OC)cc2)NC(=O)[C@H](C(C)C)NC(=O)/C(=C\C)NC(=O)[C@H](O)[C@@H](C[C@@H](O)CCCCCCC)NC(=O)[C@H](C)NC(=O)CN(C)C(=O)[C@H](CCC(N)=O)NC1=O (stereo partly specified),0.52,/,.,/,.
O=c1[nH]c(=O)n(C2OC(CO)C(O)C2O)cc1F (stereo unspecified),/,/,.,/,/
CC1C(=O)OC2C1CC[C@@]1(C)C(=O)C=C[C@@](C)(O)C21 (stereo partly specified),.,/,/,/,/
O=C(C=Cc1ccccc1)N1CCC(Cc2ccccc2)CC1,.,/,/,/,/
CC(=O)Nc1cccc(C(=O)/C=C/c2ccc[nH]2)c1,.,.,.,10.7,.
Cc1c2ccncc2cc2c1[nH]c1ccccc12,0.414,/,.,/,.
CCN(C(=O)C1CCN(c2nc(-c3ccc(OC)cc3)no2)CC1)c1ccccc1,.,.,.,.,.
CCn1cc(C(=O)N[C@@H](C)C(=O)OC)c(=O)c2cc3c(cc21)OCO3,0.0835,.,.,.,.
Cn1nc(-c2ccc(Cl)cc2)nc2c(=O)n(C)c(=O)nc1-2,0.48,.,.,.,/
CCn1cc(C(=O)O)c(=O)c2cc3c(cc21)OCO3,/,97.0,/,96.5,/
O=Cc1ccc(O)c2ncccc12,0.093,/,.,/,/
O=Cc1ccc2ccc3cccnc3c2n1,.,.,.,.,.
Cc1ccc(S(=O)(=O)Nc2cc(C)on2)cc1,.,.,.,.,.
COc1cccc(C=Nc2nc3ccccc3[nH]2)c1O,.,/,/,/,/
CC1CCN(C(=O)c2ccc(S(=O)(=O)N3CCCC3)cc2)CC1,.,.,55,.,.
CCCCCCn1cc(C(=O)O)c(=O)c2cc(F)c(N3CCN(C(=O)OCC)CC3)cc21,.,.,.,.,.
Oc1cccnc1SCc1ccccc1,.,.,.,.,.
Oc1c(Cl)cc(Cl)cc1CNc1nc2ccccc2[nH]1,0.42,.,.,.,.
CCCCCCCCCCCCCCCC(O)C[N+](C)(C)CCO (stereo unspecified),/,/,51.9,/,.
CCCS(=O)(=O)N1CCCC(C(=O)NCCCN2CCCC2=O)C1 (stereo unspecified),.,15,.,11,.
c1ccc(C2C3CN(CC4CCCCC4)C(c4ccccc4)C34CC2(c2cccnc2)C4)cc1 (stereo unspecified),.,/,/,/,/
C=C1c2c(Cl)ccc(O)c2C(O)=C2C(=O)[C@]3(O)C(O)=C(C(N)=O)C(=O)C(N(C)C)C3C(O)C12 (stereo partly specified),0.0755,/,/,/,/
OC(CNCC1CCCO1)Cn1c2ccc(Cl)cc2c2cc(Cl)ccc21 (stereo unspecified),0.55,.,.,.,.
C=CCC(CC(=O)N(CCO)Cc1ccccc1)C(=O)NC(COC(=O)C(CC=C)CC(=O)OC(C)(C)C)C(C)(C)C (stereo unspecified),.,/,/,/,/
SMILES,E coli growth-1,AddAB inh,Tat export inh,E coli growth-2,phage Ecoli inh
CCCCNC(=S)Nc1ccc([N+](=O)[O-])cc1,0.52,.,.,.,.
O=C(c1cc(O)c(O)c([N+](=O)[O-])c1)c1ccccc1F,.,.,57,.,.
CN1N=C(C=Cc2ccccc2)CCC1=O,.,/,/,/,/
Cc1ccc(C(=O)Oc2ccc(Cl)c3cccnc23)cc1[N+](=O)[O-],.,.,.,.,.
C=CCOc1ccc(C=NNC(=O)C(C)Sc2ccccn2)cc1OCC (stereo unspecified),.,/,/,/,/
CC1CN(C(C)CO)C(=O)Cc2cc(NC(=O)Nc3ccccc3)ccc2OC1CN(C)C(=O)Nc1ccc2c(c1)OCO2 (stereo unspecified),.,/,/,/,/
CCOC1OC(C(=O)O)=CC(c2ccc(Br)cc2)C1CCCO (stereo unspecified),.,/,/,/,/
O=C(CSc1cccc[n+]1[O-])c1cc(Cl)ccc1Cl,0.123,.,.,.,.
Fc1ccc(Nc2nc(NCc3ccco3)c3ccccc3n2)cc1,0.364,.,.,.,.
CCC1OC(=O)C(C)C(OC2C[C@@](C)(OC)C(O)C(C)O2)C(C)C(OC2OC(C)CC(N(C)C)C2O)[C@](C)(OC)CC(C)C(=O)C(C)C(O)[C@]1(C)O (stereo partly specified),0.387,/,/,/,/
Cc1cc(C)cc(N=Cc2ccc([N+](=O)[O-])s2)c1,0.54,.,.,.,.
Cc1cc(=O)[nH]c(SCC(=O)Nc2ccc(Br)cc2)c1C#N,0.51,.,.,.,.
CCCCCN=C(N)NN=Cc1c[nH]c2ccc(OC)cc12,0.059,/,/,/,/

# Screening data: PubChem BioAssay, several laboratories
